# Shown are actives, neighbours in structure and some others; about 1.2% of the full set was active somewhere.
# Avidin bead fluor – green autofluorescence of compounds with avidin beads – biophysical, 488/530 nm, flow cytometry, artefact control, profiling panel | compound fluorescence 488/530 nm; hits give high values | fluorescence (KMESF) at 10 µM | AID 1775, 2009 | 220,000 compounds, 0.38% hits; in the data active means fluorescence above about 47
# RGS7-Gao – RGS7-Galphao binding modulators, primary screen, biochemical, multiplexed bead flow cytometry | actives lie on both sides | binding response (% of control), % at 10 µM | 220,000 compounds, 0.35% hits; in the data active means binding response below about 49% or above about 150%; inconclusive means no clear call, values can overlap the other calls; inactive means in between;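 further: fluorescent Galphao held in activated GDP-AlF4 state binding bead-coupled RGS7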
# RGS4-Gao reg – modulators of RGS4 binding to Galphao, primary screen, biochemical, multiplexed bead flow cytometry | binding response (% of control), % at 10 µM | 220,000 compounds, 0.33% hits | actives lie on both sides | AID 1415, 2008 | Guanine nucleotide-binding protein G(o) subunit alpha (Homo sapiens), P09471; in the data active means binding response below about 49% or above about 150%; inactive means in between;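 further: fluorescent Galphao activated with aluminum fluoride binding bead-coupled RGS4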
# GSH fluor – compound fluorescence on glutathione beads, profiling panel, artefact control, biophysical, 488/530 nm, flow cytometry; GSH beads flow cytometry, compound fluorescence 488/530 nm; hits give high values; fluorescence (KMESF) at 10 µM; 190,000 compounds, 0.25% hits; in the data active means fluorescence above about 89;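 further: glutathione beads carrying GST-tagged Bcl family fusion proteins plus one bare bead set; values are compound well signal with DMSO vehicle wells as background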
# RGS16-Gao – modulators of RGS16 binding to Galphao, primary screen, biochemical, human proteins, multiplexed bead flow cytometry. AID 1441, 2008. bead-based flow cytometry RGS16-Galphao binding, fluorescence; actives lie on both sides. 220,000 compounds, 0.38% hits. binding response (% of control), % at 10 µM. Regulator of G-protein signaling 16 (Homo sapiens) + Guanine nucleotide-binding protein …; call rule not given here;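 further: Galphao activated by GDP with aluminum fluoride before binding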
# Target sequence (O15492 whole entry, looked up): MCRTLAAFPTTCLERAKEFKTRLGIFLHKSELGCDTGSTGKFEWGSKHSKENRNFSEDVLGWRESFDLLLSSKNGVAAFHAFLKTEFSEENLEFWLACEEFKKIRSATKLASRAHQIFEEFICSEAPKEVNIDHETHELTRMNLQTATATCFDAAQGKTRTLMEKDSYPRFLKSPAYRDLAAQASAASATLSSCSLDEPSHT
# Target sequence (P09471 whole entry, looked up): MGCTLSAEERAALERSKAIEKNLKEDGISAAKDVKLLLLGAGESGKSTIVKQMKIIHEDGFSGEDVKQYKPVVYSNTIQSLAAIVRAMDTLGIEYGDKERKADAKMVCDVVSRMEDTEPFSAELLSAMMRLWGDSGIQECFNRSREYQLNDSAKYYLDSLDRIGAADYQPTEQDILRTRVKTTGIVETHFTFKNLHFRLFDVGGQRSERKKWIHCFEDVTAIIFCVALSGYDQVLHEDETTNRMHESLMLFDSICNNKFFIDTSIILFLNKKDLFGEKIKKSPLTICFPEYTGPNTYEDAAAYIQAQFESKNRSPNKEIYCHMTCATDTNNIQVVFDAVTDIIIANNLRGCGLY
# RGS8-Gao – RGS8-Galphao binding modulators, primary screen, biochemical, multiplexed bead flow cytometry; Guanine nucleotide-binding protein G(o) subunit alpha (Homo sapiens), P09471; actives lie on both sides; response (percent of control binding), % at 10 µM; 220,000 compounds, 0.34% hits; in the data active means response below about 60% or above about 140%; inactive means in between;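 further: Galphao activated as the GDP aluminium fluoride complex binding bead-coupled RGS8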
# Active calls of the source: *; ? = inconclusive; · = no result given.
SMILES,Avidin bead fluor,RGS7-Gao,RGS4-Gao reg,GSH fluor,RGS16-Gao,RGS8-Gao
Cc1ccc(S(=O)(=O)N(Cc2cc3cc4c(cc3[nH]c2=O)OCCO4)CC2CCCO2)cc1 (configuration not stated),11,101,96,22,98,103
CCOc1ccc2[nH]c(=O)c(C(c3nnnn3C3CCCCC3)N3CCN(CC)CC3)cc2c1 (configuration not stated),76*,132,146,54,172,114
Cc1cc(C)nc(Nc2ncc(O)n2-c2ccc(C)c(C)c2)n1,56*,112,105,18,104,104
CCOC(=O)c1cccc(-n2c(C)nc3ccccc3c2=O)c1,13,100,96,29,73,91
O=C(Cc1ccc(Cl)cc1Cl)NCC1(N2CCOCC2)CCCCC1,10,98,96,27,97,98
CN(C)c1nc(N)nc(N(c2ccccc2)c2ccccc2)n1,7,100,101,18,98,100
Cc1ccc(Nc2nnc(SCC(=O)NCc3ccco3)s2)cc1,7,94,95,259*,97,102
CC(NCCC1(Cc2ccccc2Cl)CCOC(C)(C)C1)c1cccs1 (configuration not stated),6,?,92,·,92,101
CCCCOP(=O)(OCCCC)C(Nc1ccccc1)c1ccc2c(c1)OCO2 (configuration not stated),12,97,100,13,101,101
N=c1c(C(=O)NCc2ccc(F)cc2)cc2c(=O)n3ccccc3nc2n1CC1CCCO1 (configuration not stated),90*,106,94,16,89,97
CN(C(=O)CCc1nc(-c2ccccc2F)no1)c1ccccc1,11,?,106,18,108,101
Cn1nnc(NC(=O)CSc2ccc(Cl)cc2)n1,48*,105,99,25,98,99
COc1cc(N2CCCC2)c(OC)cc1/C=C(/C#N)c1ccc(Br)cc1,59*,129,130,74,170,95
O=C(O)Cc1sc(Nc2ccc(F)cc2)nc1-c1cccs1,9,100,96,17,91,92
CCC(CO)[n+]1c(C)cc(/C=C2\Sc3ccccc3N2Cc2ccccc2)cc1C (configuration not stated),13,124,110,12,99,100
COc1ccc(Cl)cc1S(=O)(=O)N1CCN(C)CC1,8,103,101,22,107,100
O=C(CCCN1C(=O)c2ccccc2C1=O)Nc1cccc(S(=O)(=O)NC2=NCCC2)c1,10,?,101,12,101,101
CCOc1ccc2nc(NC(=O)c3ccoc3C)sc2c1,56*,116,104,35,103,102
CCOc1ccc(NC(=S)Nc2ccc(OC(F)(F)F)cc2)cc1,5,98,98,146*,100,101
O=C(CN1CCN(S(=O)(=O)c2ccc(Br)cc2)CC1)N/N=C/c1ccc(Br)s1,8,114,111,12,108,107
COCCn1c(SCC(=O)NC(=O)NC(C)C)nc2ccccc21,51*,102,100,17,100,100
Cc1ccc(NC(=O)C2CC(=O)N(Cc3ccccc3)C2)cc1S(=O)(=O)N1CCCCCC1 (configuration not stated),21,100,100,14,99,104
CCn1cc(C(=O)O)c(=O)c2cc(F)c(N3CCN(S(=O)(=O)c4ccc(NC(=O)OC)cc4)CC3)cc21,3,80,85,14,46,73
CC(=O)c1cc(F)c(N2CCN(C(=O)COc3ccc(F)cc3)CC2)cc1C,5,104,103,93*,103,105
COC(=O)CSc1nsc(SCC(=O)OC)c1C#N,52*,109,102,10,102,101
CCOC(=O)CSc1nc2c(c(=O)n(C)c(=O)n2C)n1CCCc1ccccc1,7,109,105,269*,108,107
CCOc1ccccc1NC(=O)NC(=O)N(C)S(=O)(=O)c1ccc(C)cc1,24,105,103,11,110,104
Cc1cccc(-c2nc3ccccc3c(=O)n2NC(=O)c2ccc([N+](=O)[O-])c(C)c2)c1,73*,147,107,19,102,99
COc1ccc2nc(N/C(N)=N/C(=S)Nc3cccc(C)c3)nc(C)c2c1,·,·,·,17,·,·
Cc1ccc(NC(=O)CS(=O)CC(=O)NC(C)CCc2ccco2)cc1Cl (configuration not stated),72*,116,97,26,98,97

# Source: PubChem
